Data as given in PubChem BioAssay (NCI).
This is part of a sample that, as a whole, favours compounds with a hit. Of some 79,000 tested, about 15% had one in any assay. Values without a mark were called inactive. Activity calls are given as the source filed them. No stated cut-off is given here; in the data, active means growth inhibition above about 70%; inactive means the rest.

Experiments:
[1] = NCI Yeast Anticancer Drug Screen. Data for the wt1 strain (AID 149);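 further: 0% = growth of vehicle-treated wt1 cultures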; conditions: S. cerevisiae wt1 strain (SPY 50644) growth inhibition, stronger effect = higher value
Method in brief: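 The wt1 strain was treated with compounds, and growth was compared with vehicle-treated cultures to give inhibition.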

[2] = NCI Yeast Anticancer Drug Screen. Data for the rad50EPP+ strain (AID 151);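 further: 0% = growth of vehicle-treated control cultures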; conditions: S. cerevisiae rad50 mutant strain, stronger effect = higher value
Method in brief: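 One strain with a rad50 alteration (rad50EPP+) was compound-treated, its growth then compared to that of vehicle controls.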

[3] = NCI Yeast Anticancer Drug Screen. Data for the mgt1 strain (AID 153); conditions: S. cerevisiae mgt1 mutant growth inhibition, stronger effect = higher value
Method in brief: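 After exposure of the mgt1 yeast mutant to compound, growth was measured and reported as inhibition compared with vehicle controls.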

[4] = NCI Yeast Anticancer Drug Screen. Data for the rad50 strain (AID 155);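 further: 0% = growth of vehicle-only cultures of the same strain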; conditions: S. cerevisiae rad50 strain growth inhibition, stronger effect = higher value
Method in brief: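 Cells are treated with compound, grown, and their growth is then scored against vehicle-only cultures of the same repair-deficient yeast strain.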

[5] = NCI Yeast Anticancer Drug Screen. Data for the mec2-1 strain (AID 157); conditions: S. cerevisiae mec2-1 strain, stronger effect = higher value
Method in brief: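 Test agents were screened against the mec2-1 yeast strain, with defined DNA repair or cell cycle alteration. Growth was scored as inhibition against vehicle-only controls.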

[6] = NCI Yeast Anticancer Drug Screen. Data for the rad14 strain (AID 159);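 further: 0% = growth of vehicle-treated control cultures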; conditions: S. cerevisiae rad14 strain growth inhibition, stronger effect = higher value
Method in brief: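 Readout: yeast growth inhibition, referenced to vehicle-only cultures. Strain bears a defined alteration in DNA damage repair.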

[7] = NCI Yeast Anticancer Drug Screen. Data for the sgs1 mgt1 strain (AID 161);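 further: 0% = growth of cultures given vehicle only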; conditions: S. cerevisiae sgs1 mgt1 strain, stronger effect = higher value
Method in brief: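 Read-out: growth inhibition vs vehicle controls. Cells: mutant yeast strain deficient in DNA damage repair.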

[8] = NCI Yeast Anticancer Drug Screen. Data for the CLN2oe strain (AID 163);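 further: 0% = growth of vehicle-only control cultures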; conditions: S. cerevisiae CLN2oe strain, stronger effect = higher value
Method in brief: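 Here, growth inhibition in a cell-cycle-altered yeast strain after compound exposure was quantified against vehicle control growth.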

[9] = NCI Yeast Anticancer Drug Screen. Data for the cln2 rad14 strain (AID 165);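 further: 0% = growth equal to vehicle treated cultures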; conditions: S. cerevisiae cln2 rad14 strain, stronger effect = higher value
Method in brief: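 Growth of compound-exposed yeast (cln2 rad14 genotype) measured and expressed as inhibition relative to vehicle.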

[10] = NCI Yeast Anticancer Drug Screen. Data for the bub3 strain (AID 167); conditions: S. cerevisiae bub3 mutant strain, stronger effect = higher value
Method in brief: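 Part of a panel of yeast mutants defective in DNA damage repair or cell cycle regulation. Each strain is grown with compound, and inhibition is calculated relative to solvent-treated cultures.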

[11] = NCI Yeast Anticancer Drug Screen. Data for the wt2 strain (AID 169);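 further: 0% = growth of vehicle-treated yeast cultures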; conditions: S. cerevisiae wt2 strain growth inhibition, stronger effect = higher value
Method in brief: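 Genetically defined yeast strains from a DNA-repair/cell-cycle panel were used. Compound-exposed yeast growth was measured, and the inhibition was calculated relative to vehicle treatment.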

[12] = NCI Yeast Anticancer Drug Screen. Data for the mlh1 strain (AID 171);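 further: 0% = growth of vehicle-treated control cultures of the same strain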; conditions: S. cerevisiae mlh1 strain growth inhibition, stronger effect = higher value
Method in brief: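 Here the genetically defined yeast mutant is grown with each compound, and the extent to which its growth falls below that of vehicle-exposed cells is reported.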

[13] = NCI Yeast Anticancer Drug Screen. Data for the sgs1 strain (AID 173);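 further: 0% = growth of vehicle-only control cultures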; conditions: S. cerevisiae sgs1 mutant, stronger effect = higher value
Method in brief: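 Relative growth inhibition, referenced to vehicle, was determined in a yeast strain with a defined alteration affecting DNA damage repair or cell cycle control after compound exposure.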

[14] = NCI Yeast Anticancer Drug Screen. Data for the mlh1 rad18 strain (AID 175); conditions: S. cerevisiae mlh1 rad18 strain growth inhibition, stronger effect = higher value
Method in brief: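 In this whole-cell yeast screen, a strain with altered DNA damage repair is challenged with compound, and its growth is measured against matched vehicle-treated controls.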

[15] = NCI Yeast Anticancer Drug Screen. Data for the rad18 strain (AID 177); conditions: S. cerevisiae rad18 mutant growth inhibition, stronger effect = higher value
Method in brief: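 Screen uses a yeast strain with a defined lesion in DNA damage repair; compound effect is read as loss of growth compared to untreated vehicle cultures.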

[16] = at 5.0 µM (retest, dose inferred, filed as 0.5)
[17] = at 50.0 µM (retest, dose inferred, filed as 5.0)

Compound: O=c1c(Br)cc2c(-c3ccccc3)c3cc(Br)c(O)c(Br)c3oc-2c1Br
- growth inhibition ([1]; at 1.2 µM): -1%
- growth inhibition ([1]; at 3.7 µM): 11%
- growth inhibition ([1]; at 11.0 µM): 9%
- growth inhibition ([1]; at 33.0 µM): 0%
- growth inhibition ([1]; at 100.0 µM): -4%
- growth inhibition ([2]; at 1.2 µM): 1%
- growth inhibition ([2]; at 3.7 µM): 23%
- growth inhibition ([2]; at 11.0 µM): 38%
- growth inhibition ([2]; at 33.0 µM): 57%
- growth inhibition ([2]; at 100.0 µM): 39%
- growth inhibition ([3]; at 1.2 µM): 0%
- growth inhibition ([3]; at 3.7 µM): -2%
- growth inhibition ([3]; at 11.0 µM): 9%
- growth inhibition ([3]; at 33.0 µM): 28%
- growth inhibition ([3]; at 100.0 µM): 23%
- growth inhibition ([4]; at 1.2 µM): -54%
- growth inhibition ([4]; at 3.7 µM): 24%
- growth inhibition [4, 16]: 22%
- growth inhibition ([4]; at 11.0 µM): 89% (active)
- growth inhibition ([4]; at 33.0 µM): 87% (active)
- growth inhibition [4, 17]: 13%
- growth inhibition ([4]; at 50.0 µM): 80.8% (active)
- growth inhibition ([4]; at 100.0 µM): 80% (active)
- growth inhibition ([5]; at 1.2 µM): 1%
- growth inhibition ([5]; at 3.7 µM): 4%
- growth inhibition [5, 16]: 54%
- growth inhibition ([5]; at 11.0 µM): -1%
- growth inhibition ([5]; at 33.0 µM): -3%
- growth inhibition [5, 17]: 28%
- growth inhibition ([5]; at 50.0 µM): 78.4% (active)
- growth inhibition ([5]; at 100.0 µM): -1%
- growth inhibition ([6]; at 1.2 µM): 2%
- growth inhibition ([6]; at 3.7 µM): 17%
- growth inhibition ([6]; at 11.0 µM): 31%
- growth inhibition ([6]; at 33.0 µM): 22%
- growth inhibition ([6]; at 100.0 µM): -4%
- growth inhibition [7, 16]: 16%
- growth inhibition [7, 17]: 7%
- growth inhibition ([7]; at 50.0 µM): 61.3%
- growth inhibition ([8]; at 1.2 µM): 3%
- growth inhibition ([8]; at 3.7 µM): 5%
- growth inhibition ([8]; at 11.0 µM): 9%
- growth inhibition ([8]; at 33.0 µM): 23%
- growth inhibition ([8]; at 100.0 µM): 15%
- growth inhibition [9, 16]: 28%
- growth inhibition [9, 17]: 12%
- growth inhibition ([9]; at 50.0 µM): 55%
- growth inhibition ([10]; at 1.2 µM): -4%
- growth inhibition ([10]; at 3.7 µM): 4%
- growth inhibition [10, 16]: 6%
- growth inhibition ([10]; at 11.0 µM): 76% (active)
- growth inhibition ([10]; at 33.0 µM): 92% (active)
- growth inhibition [10, 17]: -6%
- growth inhibition ([10]; at 50.0 µM): 54.2%
- growth inhibition ([10]; at 100.0 µM): 79% (active)
- growth inhibition ([11]; at 1.2 µM): 10%
- growth inhibition ([11]; at 3.7 µM): 17%
- growth inhibition ([11]; at 11.0 µM): 21%
- growth inhibition ([11]; at 33.0 µM): 18%
- growth inhibition ([11]; at 100.0 µM): 6%
- growth inhibition ([12]; at 1.2 µM): 0%
- growth inhibition ([12]; at 3.7 µM): -29%
- growth inhibition ([12]; at 11.0 µM): 12%
- growth inhibition ([12]; at 33.0 µM): 18%
- growth inhibition ([12]; at 100.0 µM): 25%
- growth inhibition ([13]; at 1.2 µM): 0%
- growth inhibition ([13]; at 3.7 µM): 8%
- growth inhibition ([13]; at 11.0 µM): 26%
- growth inhibition ([13]; at 33.0 µM): 22%
- growth inhibition ([13]; at 100.0 µM): 13%
- growth inhibition [14, 16]: 67%
- growth inhibition [14, 17]: 58%
- growth inhibition ([14]; at 50.0 µM): 83.4% (active)
- growth inhibition ([15]; at 1.2 µM): -8%
- growth inhibition ([15]; at 3.7 µM): 9%
- growth inhibition ([15]; at 11.0 µM): 1%
- growth inhibition ([15]; at 33.0 µM): -2%
- growth inhibition ([15]; at 100.0 µM): -10%

Compound: Cc1ccccc1C1=C(CC(=O)O)c2ccccc2CC1C (stereo unspecified)
- growth inhibition ([1]; at 1.2 µM): 4%
- growth inhibition ([1]; at 3.7 µM): 8%
- growth inhibition ([1]; at 11.0 µM): 29%
- growth inhibition ([1]; at 33.0 µM): 96% (active)
- growth inhibition ([1]; at 100.0 µM): 96% (active)
- growth inhibition ([2]; at 1.2 µM): -1%
- growth inhibition ([2]; at 3.7 µM): 2%
- growth inhibition ([2]; at 11.0 µM): 6%
- growth inhibition ([2]; at 33.0 µM): 10%
- growth inhibition ([2]; at 100.0 µM): 49%
- growth inhibition ([3]; at 1.2 µM): 9%
- growth inhibition ([3]; at 3.7 µM): 11%
- growth inhibition ([3]; at 11.0 µM): 22%
- growth inhibition ([3]; at 33.0 µM): 95% (active)
- growth inhibition ([3]; at 100.0 µM): 99% (active)
- growth inhibition ([4]; at 1.2 µM): 6%
- growth inhibition ([4]; at 3.7 µM): 10%
- growth inhibition [4, 16]: 6%
- growth inhibition ([4]; at 11.0 µM): 45%
- growth inhibition ([4]; at 33.0 µM): 97% (active)
- growth inhibition [4, 17]: 10%
- growth inhibition ([4]; at 50.0 µM): 98.9% (active)
- growth inhibition ([4]; at 100.0 µM): 99% (active)
- growth inhibition ([5]; at 1.2 µM): 9%
- growth inhibition ([5]; at 3.7 µM): 20%
- growth inhibition [5, 16]: 10%
- growth inhibition ([5]; at 11.0 µM): 49%
- growth inhibition ([5]; at 33.0 µM): 95% (active)
- growth inhibition [5, 17]: 6%
- growth inhibition ([5]; at 50.0 µM): 99.7% (active)
- growth inhibition ([5]; at 100.0 µM): 99% (active)
- growth inhibition ([6]; at 1.2 µM): 6%
- growth inhibition ([6]; at 3.7 µM): 11%
- growth inhibition ([6]; at 11.0 µM): 29%
- growth inhibition ([6]; at 33.0 µM): 98% (active)
- growth inhibition ([6]; at 100.0 µM): 99% (active)
- growth inhibition [7, 16]: 2%
- growth inhibition [7, 17]: 20%
- growth inhibition ([7]; at 50.0 µM): 99.6% (active)
- growth inhibition ([8]; at 1.2 µM): 10%
- growth inhibition ([8]; at 3.7 µM): 15%
- growth inhibition ([8]; at 11.0 µM): 57%
- growth inhibition ([8]; at 33.0 µM): 97% (active)
- growth inhibition ([8]; at 100.0 µM): 98% (active)
- growth inhibition [9, 16]: -13%
- growth inhibition [9, 17]: 28%
- growth inhibition ([9]; at 50.0 µM): 99.4% (active)
- growth inhibition ([10]; at 1.2 µM): 11%
- growth inhibition ([10]; at 3.7 µM): 9%
- growth inhibition [10, 16]: -4%
- growth inhibition ([10]; at 11.0 µM): 26%
- growth inhibition ([10]; at 33.0 µM): 93% (active)
- growth inhibition [10, 17]: 1%
- growth inhibition ([10]; at 50.0 µM): 99% (active)
- growth inhibition ([10]; at 100.0 µM): 99% (active)
- growth inhibition ([11]; at 1.2 µM): 5%
- growth inhibition ([11]; at 3.7 µM): 7%
- growth inhibition ([11]; at 11.0 µM): 37%
- growth inhibition ([11]; at 33.0 µM): 97% (active)
- growth inhibition ([11]; at 100.0 µM): 98% (active)
- growth inhibition ([12]; at 1.2 µM): 6%
- growth inhibition ([12]; at 3.7 µM): 12%
- growth inhibition ([12]; at 11.0 µM): 32%
- growth inhibition ([12]; at 33.0 µM): 96% (active)
- growth inhibition ([12]; at 100.0 µM): 99% (active)
- growth inhibition ([13]; at 1.2 µM): 5%
- growth inhibition ([13]; at 3.7 µM): 10%
- growth inhibition ([13]; at 11.0 µM): 40%
- growth inhibition ([13]; at 33.0 µM): 98% (active)
- growth inhibition ([13]; at 100.0 µM): 99% (active)
- growth inhibition [14, 16]: 14%
- growth inhibition [14, 17]: 50%
- growth inhibition ([14]; at 50.0 µM): 99.5% (active)
- growth inhibition ([15]; at 1.2 µM): 4%
- growth inhibition ([15]; at 3.7 µM): 10%
- growth inhibition ([15]; at 11.0 µM): 38%
- growth inhibition ([15]; at 33.0 µM): 96% (active)
- growth inhibition ([15]; at 100.0 µM): 99% (active)
